Assay [1] deals with Lysosomal acid glucosylceramidase (Homo sapiens) (UniProt P04062). Nature of the assay: Glucocerebrosidase-p2 (AID 348; in the data active means potency below about 10 µM; further: potency means the concentration at half of the fitted maximal effect). The note with it: purified GBA, blue fluorogenic substrate, 40 min. In outline:
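Normal human glucocerebrosidase (0.2 nM) with blue fluorogenic substrate (80 uM final) in citrate/phosphate pH 5.9 with 10mM sodium taurocholate, 0.01% tween-20; 40 min RT, NaOH/glycine stop; fluorescence Ex 365/Em 440; AC50 from a titration from 0.6 nM upwards.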

Assay [2] in a line: AP1 Signaling Pathway (AID 357).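 Further: ME-180 reporter cells stimulated with EGF at its EC50 level; on the % scale 0 is the no-effect control and ±100 the full control effect.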 To be noted: ME-180 AP-1-bla reporter, EGF-induced, beta-lactamase ratio, 5 h; at 7.69 µM (top of the series) unless noted. An outline of the steps: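 In this screen, ME-180 cells in Opti-MEM with 0.5% dialyzed FBS received EC50 EGF and compound titrations for 5 h. AP-1 reporter beta-lactamase was detected via CCF4 ratio, giving AC50 for positive and negative modulators.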

Assay [3] in a line: NFAT Signaling Pathway (AID 444).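 Further: carbachol stimulus at about its EC50 of 1 µM final; on the % scale 0 is the no-effect control and ±100 the full control effect.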 The note with it: Jurkat NFAT-bla M1, carbachol, beta-lactamase ratio, 5 h; at 7.69 µM (top of the series) unless noted. An outline of the steps: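 Jurkat cells with NFAT-driven β-lactamase reporter and co-expressed M1 receptor, stimulated with carbachol (final 1 uM, ~EC50), compound titration, 5 h at 37 °C. CCF4 loaded 1 h at RT; 460/530 nm ratio gave %activity and AC50.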

Assay [4] is described as follows: Stat Signaling Pathway (AID 446).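 Further: ME-180 cervical cancer cells given 40 pM IL-6 alongside compound; SIE-controlled beta-lactamase reporter measured as 460/530 nm FRET emission ratio; on the % scale 0 is the no-effect control and ±100 the full control effect.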 To be noted: ME-180 (cervical carcinoma) SIE beta-lactamase reporter, IL-6 stimulated, 5 h; at 7.69 µM (top of the series) unless noted. In outline:
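FRET read-out (405 nm excitation, 460/530 nm emission) of a beta-lactamase reporter under a STAT-inducible element in ME-180 cervical carcinoma cells. Cells with compound receive 40 pM IL-6 for 5 h. Values are normalised to AC90 stimulation and AC90 JAK-inhibitor controls.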

Assay [5] deals with Glucocorticoid receptor (Homo sapiens) (UniProt P04150). Nature of the assay: GR-GFP Redistribution (AID 450;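 active means compounds whose dose series gives a full or clear partial fitted curve of increased nuclear translocation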; further: potency means the concentration at half of the fitted maximal effect). The note with it: U2OS GR-GFP nuclear translocation, laser cytometry, 2 h.
Glucocorticoid receptor (Homo sapiens), sequence (P04150 whole entry, looked up): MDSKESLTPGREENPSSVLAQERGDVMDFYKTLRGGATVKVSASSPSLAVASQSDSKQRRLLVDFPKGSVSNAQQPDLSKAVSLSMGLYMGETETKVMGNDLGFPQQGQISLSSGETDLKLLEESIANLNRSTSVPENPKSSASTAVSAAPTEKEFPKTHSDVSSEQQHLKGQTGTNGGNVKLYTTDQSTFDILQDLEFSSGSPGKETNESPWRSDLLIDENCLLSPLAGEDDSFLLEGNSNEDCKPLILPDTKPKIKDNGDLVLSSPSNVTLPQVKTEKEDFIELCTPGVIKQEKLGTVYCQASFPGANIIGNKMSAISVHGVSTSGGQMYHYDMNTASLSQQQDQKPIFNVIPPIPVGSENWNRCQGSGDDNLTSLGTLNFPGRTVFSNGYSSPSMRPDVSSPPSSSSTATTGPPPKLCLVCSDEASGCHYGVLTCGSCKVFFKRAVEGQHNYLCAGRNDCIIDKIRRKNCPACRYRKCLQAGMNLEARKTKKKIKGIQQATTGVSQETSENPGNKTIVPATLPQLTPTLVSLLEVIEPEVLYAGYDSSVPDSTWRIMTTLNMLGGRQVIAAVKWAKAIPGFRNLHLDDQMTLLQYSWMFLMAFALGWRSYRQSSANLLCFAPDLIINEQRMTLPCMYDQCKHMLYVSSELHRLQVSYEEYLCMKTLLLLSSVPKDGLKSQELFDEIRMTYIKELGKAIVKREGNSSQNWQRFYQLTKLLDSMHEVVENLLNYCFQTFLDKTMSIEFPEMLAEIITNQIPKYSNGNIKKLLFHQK
The target is the same in assay [6]. Nature of the assay: GR-EFC Redistribution (AID 451; calls by dose curve; further: potency means the concentration at half of the fitted maximal effect). The note with it: CHO-K1 GR-EFC translocation, beta-gal luminescence, 2 h. In outline:
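CHO-K1 cells expressing nuclear EA and GR-ED fragments of b-gal; compounds titrated up to 46 uM final, 2 h at 37 C. GR nuclear translocation read as complemented b-gal luminescence after 1 h RT detection.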

Assay [7] has as its target Mitogen-activated protein kinase 10 (Mus musculus) (UniProt Q61831). Kind of assay: JNK3 AlphaScreen Assay (AID 530).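 Further: kinase came from lysate of stimulated human HepG2 cells; signal reports phosphorylation of biotinylated GST-cJun 1-79 at Ser73 with 10 µM ATP; on the % scale 0 is the no-effect control and ±100 the full control effect.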 The note with it: JNK3 lysate, c-Jun phosphorylation; series mostly up to 11.4 µM. In outline: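 HepG2 lysate (IL-1b/TNFa pre-activated) + biotin-GST-cJun 1-79 + anti-pSer73 cJun; cpd titration, 15 min RT; ATP 10 uM start; Tris pH 7.6, MgCl2, DTT, vanadate; beads in EDTA buffer; AlphaScreen.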

Assay [8] deals with 3',5'-cyclic-AMP phosphodiesterase 4B (Homo sapiens) (UniProt Q07343). Nature of the assay: qHTS Assay for Inhibitors of PDE-IV (AID 607; active means well fitted activation curve with a large enough effect in the main read-out, with a control signal flat, not every such curve was filed as active; further: % of control where 0% means no effect). The note with it: HEK293 ACTOne CNG channel cells, membrane potential fluorescence; series mostly up to 22.9 µM. In outline:
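Cell-based read-out of cAMP via a modified cyclic nucleotide-gated channel and membrane potential dye (535/590 nm) in HEK293 cells expressing PDE4 endogenously. Compounds tested up to 22.9 uM final; 100 uM RO 20-1724 reference.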

For assay [9], the target named is Cytochrome P450 2C9 (Homo sapiens) (UniProt P11712). Kind of assay: qHTS Assay for Inhibitors and Substrates of Cytochrome P450 2C9 (AID 883; active means well fitted curve in the direction sought with a large enough effect; an effect the other way counts as inactive or inconclusive; further: on the % scale 0 is the no-effect control and ±100 the full control effect; nearly all actives have a fitted effect of over 60% in size). To be noted: recombinant CYP2C9, luciferin-H luminescence, 60 min; series mostly up to 11.4 µM. An outline of the steps: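 10nM CYP2C9 + 100uM Luciferin-H (=KM), 25mM KPO4; cpd 10 min 37C; NADPH regen, 60 min 37C; stop/detect with P450 Glo-Buffer 20 min; luminescence. Norm. to 57uM sulphaphenazole as full inhibition.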
Cytochrome P450 2C9 (Homo sapiens), sequence (P11712 whole entry, looked up): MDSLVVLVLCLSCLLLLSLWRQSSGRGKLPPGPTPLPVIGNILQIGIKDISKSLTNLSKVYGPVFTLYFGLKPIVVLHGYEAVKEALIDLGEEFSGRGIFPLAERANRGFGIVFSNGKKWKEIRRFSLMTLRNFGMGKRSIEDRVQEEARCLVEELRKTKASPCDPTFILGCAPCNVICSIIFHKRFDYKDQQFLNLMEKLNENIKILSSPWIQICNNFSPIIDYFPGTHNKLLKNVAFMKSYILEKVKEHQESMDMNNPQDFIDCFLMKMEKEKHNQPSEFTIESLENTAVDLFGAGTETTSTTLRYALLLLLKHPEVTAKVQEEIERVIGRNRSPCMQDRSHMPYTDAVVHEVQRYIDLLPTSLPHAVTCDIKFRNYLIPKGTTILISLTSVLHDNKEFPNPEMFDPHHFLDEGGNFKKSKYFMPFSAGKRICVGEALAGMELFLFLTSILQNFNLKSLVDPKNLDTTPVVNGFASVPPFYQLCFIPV

For assay [10], the target named is Cytochrome P450 3A4 (Homo sapiens) (UniProt P08684). Kind of assay: qHTS Assay for Inhibitors and Substrates of Cytochrome P450 3A4 (AID 884; active means well fitted curve in the direction sought with a large enough effect; an effect the other way counts as inactive or inconclusive; further: nearly all actives have a fitted effect of over 50% in size; further: potency means the concentration at half of the fitted maximal effect). The note with it: recombinant CYP3A4, Luciferin-PPXE luminescence; series mostly up to 57.1 µM. An outline of the steps:
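Luminescent readout of luciferin produced by CYP3A4 (20 nM) dealkylation of Luciferin-PPXE, 25 uM (its KM). NADPH-driven reaction ran 60 min at RT after 10 min compound preincubation; data scaled to 57 uM ketoconazole as 100% inhibition.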

Assay [11] addresses Cytochrome P450 2D6 (Homo sapiens) (UniProt P10635). Kind of assay: qHTS Assay for Inhibitors and Substrates of Cytochrome P450 2D6 (AID 891; active means well fitted curve in the direction sought with a large enough effect; an effect the other way counts as inactive or inconclusive;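 further: luciferin methyl ether substrate demethylated by CYP2D6 with NADPH regeneration; on the % scale 0 is the no-effect control and ±100 the full control effect; nearly all actives have a fitted effect of over 60% in size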). The note with it: recombinant CYP2D6, luciferin-ME EGE luminescence; series mostly up to 11.4 µM. In outline: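 Luminescent read-out of luciferin formed by 5 nM human CYP2D6 demethylating 30 uM Luciferin-ME EGE (Km level) over 60 min at room temperature after NADPH regeneration addition. Data normalized to full inhibition by 1.43 uM quinidine.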

Assay [12] deals with Cytochrome P450 2C19 (Homo sapiens) (UniProt P33261). Nature of the assay: qHTS Assay for Inhibitors and Substrates of Cytochrome P450 2C19 (AID 899; active means well fitted curve in the direction sought with a large enough effect; an effect the other way counts as inactive or inconclusive; further: on the % scale 0 is the no-effect control and ±100 the full control effect; nearly all actives have a fitted effect of over 60% in size). To be noted: recombinant CYP2C19, luciferin-H EGE luminescence; series mostly up to 11.4 µM. In outline:
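Luminescent read-out of luciferin formed from Luciferin-H EGE (10uM, equal to KM). Enzyme 5nM in 50mM KPO4; compound added, 10 min at 37C, then NADPH regenerating system for 60 min at 37C. Full inhibition defined by 57uM ketoconazole.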

In assay [13] the target is Cytochrome P450 3A4 (Homo sapiens) (UniProt P08684). Nature of the assay: qHTS Assay for Activators of Cytochrome P450 3A4 (AID 885; active means well fitted curve in the direction sought with a large enough effect; an effect the other way counts as inactive or inconclusive; further: nearly all actives have a fitted effect of over 65% in size). The note with it: recombinant CYP3A4, Luciferin-PPXE luminescence, 60 min; series mostly up to 11.4 µM. An outline of the steps:
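Luminescent readout of luciferin formed from 25 uM Luciferin-PPXE (KM level) by 20 nM CYP3A4 in 200 mM KPO4, with 60 min NADPH-driven reaction at room temperature after 10 min compound exposure. Ketoconazole (57 uM) defined 100% inhibition.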

From PubChem BioAssay (NCATS) come the findings set out here.

A number with no mark means an inactive call. Results filed as inconclusive are left out. Active and inactive are the calls of the source. Unless noted, the call rests on the fitted dose curve; in most records, active means well fitted curve in either direction with a large enough effect (not every such curve was filed as active); inconclusive means small, poorly fitted or top-dose-only effect, or another doubt; inactive means flat fitted curve, though single readings scatter. A value given as a limit tells only on which side of the number the result lay.

Cytochrome P450 3A4 (Homo sapiens), sequence (P08684 whole entry, looked up): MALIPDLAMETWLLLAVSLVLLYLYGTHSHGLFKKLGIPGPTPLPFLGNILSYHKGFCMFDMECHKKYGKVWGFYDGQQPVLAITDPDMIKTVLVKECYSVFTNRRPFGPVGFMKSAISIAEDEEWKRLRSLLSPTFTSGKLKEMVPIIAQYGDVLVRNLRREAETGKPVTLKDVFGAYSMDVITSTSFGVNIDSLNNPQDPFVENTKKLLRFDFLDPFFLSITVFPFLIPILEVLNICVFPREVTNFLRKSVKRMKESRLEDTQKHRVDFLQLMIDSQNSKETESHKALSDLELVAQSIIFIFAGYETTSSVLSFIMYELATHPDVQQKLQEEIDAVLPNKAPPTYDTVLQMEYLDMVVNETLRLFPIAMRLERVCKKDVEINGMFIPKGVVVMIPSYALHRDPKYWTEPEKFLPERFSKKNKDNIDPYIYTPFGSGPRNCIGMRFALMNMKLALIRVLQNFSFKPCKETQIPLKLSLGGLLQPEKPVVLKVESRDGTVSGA
Lysosomal acid glucosylceramidase (Homo sapiens), sequence (P04062 whole entry, looked up): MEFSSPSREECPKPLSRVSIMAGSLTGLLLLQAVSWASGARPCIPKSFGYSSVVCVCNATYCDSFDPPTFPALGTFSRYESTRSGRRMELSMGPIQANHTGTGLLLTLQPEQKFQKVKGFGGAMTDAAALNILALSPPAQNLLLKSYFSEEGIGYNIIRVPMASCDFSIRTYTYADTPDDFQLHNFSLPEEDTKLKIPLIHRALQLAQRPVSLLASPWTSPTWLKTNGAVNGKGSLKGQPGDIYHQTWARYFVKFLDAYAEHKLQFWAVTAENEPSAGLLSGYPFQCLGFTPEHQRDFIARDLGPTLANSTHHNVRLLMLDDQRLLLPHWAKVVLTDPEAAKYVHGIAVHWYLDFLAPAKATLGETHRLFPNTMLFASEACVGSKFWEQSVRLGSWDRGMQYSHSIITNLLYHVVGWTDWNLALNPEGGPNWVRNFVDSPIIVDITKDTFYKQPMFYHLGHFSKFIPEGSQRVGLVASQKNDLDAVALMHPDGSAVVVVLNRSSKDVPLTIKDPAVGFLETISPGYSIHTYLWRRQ
3',5'-cyclic-AMP phosphodiesterase 4B (Homo sapiens), sequence (Q07343 whole entry, looked up): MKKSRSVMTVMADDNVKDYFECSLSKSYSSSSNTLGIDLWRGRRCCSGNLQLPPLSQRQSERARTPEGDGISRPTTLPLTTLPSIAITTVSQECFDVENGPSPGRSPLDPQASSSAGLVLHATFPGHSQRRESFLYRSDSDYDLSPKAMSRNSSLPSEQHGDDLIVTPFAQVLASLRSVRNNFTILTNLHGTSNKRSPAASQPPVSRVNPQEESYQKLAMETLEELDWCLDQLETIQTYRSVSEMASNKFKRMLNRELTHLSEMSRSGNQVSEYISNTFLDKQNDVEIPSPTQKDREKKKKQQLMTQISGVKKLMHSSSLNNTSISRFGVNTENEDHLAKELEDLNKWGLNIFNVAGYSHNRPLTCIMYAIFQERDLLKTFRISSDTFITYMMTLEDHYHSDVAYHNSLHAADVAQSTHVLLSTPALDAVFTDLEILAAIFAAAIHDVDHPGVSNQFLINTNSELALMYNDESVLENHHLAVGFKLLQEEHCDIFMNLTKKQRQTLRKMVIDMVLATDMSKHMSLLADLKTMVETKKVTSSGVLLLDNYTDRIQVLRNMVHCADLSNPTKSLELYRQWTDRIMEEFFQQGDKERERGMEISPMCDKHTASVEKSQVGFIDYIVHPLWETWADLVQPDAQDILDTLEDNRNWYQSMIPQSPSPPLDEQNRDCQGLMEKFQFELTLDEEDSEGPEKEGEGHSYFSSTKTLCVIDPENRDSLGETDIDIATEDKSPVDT
Cytochrome P450 2D6 (Homo sapiens), sequence (P10635 whole entry, looked up): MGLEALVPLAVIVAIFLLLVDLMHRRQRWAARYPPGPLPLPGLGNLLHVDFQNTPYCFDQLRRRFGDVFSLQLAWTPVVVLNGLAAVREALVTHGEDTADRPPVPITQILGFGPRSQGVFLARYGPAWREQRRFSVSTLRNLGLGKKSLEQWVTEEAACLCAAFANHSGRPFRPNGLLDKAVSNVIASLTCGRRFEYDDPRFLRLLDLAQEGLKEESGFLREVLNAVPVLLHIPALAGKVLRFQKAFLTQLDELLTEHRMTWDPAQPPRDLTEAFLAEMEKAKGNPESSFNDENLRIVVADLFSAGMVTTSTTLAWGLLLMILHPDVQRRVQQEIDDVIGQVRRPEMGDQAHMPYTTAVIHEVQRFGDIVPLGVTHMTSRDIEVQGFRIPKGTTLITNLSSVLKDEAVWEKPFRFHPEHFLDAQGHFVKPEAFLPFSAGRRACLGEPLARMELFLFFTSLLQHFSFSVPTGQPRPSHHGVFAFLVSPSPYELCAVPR
Cytochrome P450 2C19 (Homo sapiens), sequence (P33261 whole entry, looked up): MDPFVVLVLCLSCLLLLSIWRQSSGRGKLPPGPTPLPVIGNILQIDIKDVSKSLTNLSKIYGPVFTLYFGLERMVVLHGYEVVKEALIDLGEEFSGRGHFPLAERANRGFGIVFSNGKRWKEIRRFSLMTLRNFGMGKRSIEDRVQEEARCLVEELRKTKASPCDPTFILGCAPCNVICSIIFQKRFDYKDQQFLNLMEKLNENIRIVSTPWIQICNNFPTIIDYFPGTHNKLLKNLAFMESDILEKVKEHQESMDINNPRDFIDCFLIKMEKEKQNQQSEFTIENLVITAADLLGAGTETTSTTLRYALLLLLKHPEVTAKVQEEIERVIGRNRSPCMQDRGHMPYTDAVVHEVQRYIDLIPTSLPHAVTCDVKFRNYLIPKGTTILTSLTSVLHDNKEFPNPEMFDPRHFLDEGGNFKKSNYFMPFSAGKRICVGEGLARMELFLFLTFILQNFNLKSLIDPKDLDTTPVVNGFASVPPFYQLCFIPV

Take `N=C(N)c1ccc(/C=C\c2ccc(C(=N)N)cc2)cc1`: the Potency is > 11.4 µM in assay [1], > 46 µM in [5] and > 9.22 µM in assay [6]. The activity change, negative = inhibition in assay [2] is 0.27%; in assay [3], -7.18%. The activity, negative = inhibition in [4] is 7.39%. Moreover, the Potency entry in [7] and in [8] was “inactive” in each case.
For the molecule `O=C(O)CCc1ccc(-c2ccccc2)[nH]1`, the Potency in [1] was > 11.4 µM; in [5] it was > 46 µM; in assay [6] it was > 9.22 µM. Further, the activity change, negative = inhibition in [2] is 2.27%; in assay [3], 13.2%. The activity, negative = inhibition in assay [4] is 1.73%. Further, the Potency result in assay [7] and in [8] was “inactive” throughout.
`O=C(O)CSc1n[nH]c(=O)[nH]c1=O`: the results for the Potency in assay [1], in assay [5] and in [6] were > 11.4 µM, > 46 µM and > 9.22 µM, respectively. In addition, the activity change, negative = inhibition in assay [2] was 0.951%; in assay [3], 5.38%; in [10], -64.1% [at 11.4 µM]. In addition, the activity, negative = inhibition in [4] was 13.4%. The Potency result in assay [7], in assay [8], in assay [9], in [11] and in assay [12] was “inactive” in each case.
For the molecule `NC(N)=N[C@H](CC(=O)O)c1ccccc1`, the Potency is > 11.4 µM in assay [1], > 46 µM in assay [5] and > 9.22 µM in assay [6]. Moreover, the activity change, negative = inhibition in assay [2] was 5.91%; in assay [3] it was 1.32%. In addition, in assay [4], the activity, negative = inhibition was 3.35%. Also, the Potency result in assay [7] and in assay [8] was “inactive” in each case.
With `N#CCCn1c(=O)c(-c2ccccc2)nc2cnc(Oc3ccccc3)nc21`, the Potency is > 11.4 µM in [1], > 9.22 µM in assay [5] and > 46 µM in assay [6]. For the same molecule, the activity change, negative = inhibition is -22.6% in assay [2] and -4.58% in [3]. Besides, in [4], the activity, negative = inhibition is 2.8%. For the same molecule, the Potency entry in assay [7] and in [8] was “inactive” in each case.
As for `COCCn1c(=O)c(-c2cc(F)cc(F)c2)nc2cnc(Oc3ccc(OC)cc3)nc21`, the Potency in assay [1] was > 11.4 µM; in [5] it was > 9.22 µM; in [6] it was > 46 µM; in [10], 3.16 µM (active). In addition, the activity change, negative = inhibition in assay [2] is -11.1%; in assay [3], 0.515%. In addition, the activity, negative = inhibition in [4] is -2.08%. The Potency result in [7], in assay [8] and in [13] was “inactive” each time.
As to `Cc1ccc(C)c([C@@H]2NC(=O)c3ccccc3N2)c1`, the Potency in assay [1] was > 11.4 µM; in assay [5], > 46 µM; in assay [6], > 9.22 µM. The activity change, negative = inhibition in [2] is -2.78%; in [3] it was -14.2%. In addition, in [4], the activity, negative = inhibition is -1.94%. The Potency result in assay [7] and in [8] was “inactive” each time.
Regarding `C#CCOC(=O)[C@H](N)CC(N)=O`, the Potency in assay [1] was > 11.4 µM; in assay [5], > 46 µM; in assay [6], > 9.22 µM. The values for the activity change, negative = inhibition in assay [2] and in assay [3] were 0.665% and 13.9%, respectively. Also, the activity, negative = inhibition in assay [4] was -0.998%. Moreover, the Potency result in [7] and in assay [8] was “inactive” in each case.
